{"source": "PubChem BioAssay", "key": {"[1]": {"biological_target": "6-phosphogluconate dehydrogenase, decarboxylating (Homo sapiens) (UniProt P52209)", "sequence (P52209 whole entry, looked up)": "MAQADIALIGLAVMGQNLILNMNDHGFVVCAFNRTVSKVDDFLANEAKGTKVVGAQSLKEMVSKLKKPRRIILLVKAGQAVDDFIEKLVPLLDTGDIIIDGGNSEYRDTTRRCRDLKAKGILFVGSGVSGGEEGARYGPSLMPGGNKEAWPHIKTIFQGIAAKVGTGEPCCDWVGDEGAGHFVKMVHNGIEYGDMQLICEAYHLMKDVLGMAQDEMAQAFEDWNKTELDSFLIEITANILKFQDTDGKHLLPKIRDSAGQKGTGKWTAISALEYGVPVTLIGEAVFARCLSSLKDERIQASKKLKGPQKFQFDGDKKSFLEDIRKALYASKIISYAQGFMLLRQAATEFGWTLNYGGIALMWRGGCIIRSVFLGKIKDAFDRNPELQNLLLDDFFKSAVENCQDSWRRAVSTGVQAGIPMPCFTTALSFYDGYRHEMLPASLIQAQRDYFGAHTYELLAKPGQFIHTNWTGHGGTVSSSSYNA", "assay": "6PGD enzyme inhibitors, primary screen, biochemical, human, recombinant enzyme, NADPH absorbance (AID 1159550;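 active means at least 20% inhibition of 6-phosphogluconate dehydrogenase activity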)", "details": "recombinant 6PGD, NADPH absorbance 341 nm; at 10 µM; stronger effect = higher value"}, "[2]": {"assay": "differential killing of epithelial or mesenchymal cells, primary screen, imaging, PC-3E GFP, TEM4-18 mCherry, co-culture (AID 1345086;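 active means compounds killing one labelled cell type while sparing the other, by normalised counts and ratio limits, not self-fluorescent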;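 on all read-outs here: cells exposed to compound for 72 h before imaging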;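 on red/green cell ratio (normalised): normalised mesenchymal count divided by normalised epithelial count so high means epithelial killing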)", "details": "imaging cell counts, at 1 µM; for red/green cell ratio (normalised): actives lie on both sides"}, "[3]": {"biological_target": "Mitogen-activated protein kinase 7 (Homo sapiens) (UniProt Q13164)", "sequence (Q13164 whole entry, looked up, the tested form may be a part)": "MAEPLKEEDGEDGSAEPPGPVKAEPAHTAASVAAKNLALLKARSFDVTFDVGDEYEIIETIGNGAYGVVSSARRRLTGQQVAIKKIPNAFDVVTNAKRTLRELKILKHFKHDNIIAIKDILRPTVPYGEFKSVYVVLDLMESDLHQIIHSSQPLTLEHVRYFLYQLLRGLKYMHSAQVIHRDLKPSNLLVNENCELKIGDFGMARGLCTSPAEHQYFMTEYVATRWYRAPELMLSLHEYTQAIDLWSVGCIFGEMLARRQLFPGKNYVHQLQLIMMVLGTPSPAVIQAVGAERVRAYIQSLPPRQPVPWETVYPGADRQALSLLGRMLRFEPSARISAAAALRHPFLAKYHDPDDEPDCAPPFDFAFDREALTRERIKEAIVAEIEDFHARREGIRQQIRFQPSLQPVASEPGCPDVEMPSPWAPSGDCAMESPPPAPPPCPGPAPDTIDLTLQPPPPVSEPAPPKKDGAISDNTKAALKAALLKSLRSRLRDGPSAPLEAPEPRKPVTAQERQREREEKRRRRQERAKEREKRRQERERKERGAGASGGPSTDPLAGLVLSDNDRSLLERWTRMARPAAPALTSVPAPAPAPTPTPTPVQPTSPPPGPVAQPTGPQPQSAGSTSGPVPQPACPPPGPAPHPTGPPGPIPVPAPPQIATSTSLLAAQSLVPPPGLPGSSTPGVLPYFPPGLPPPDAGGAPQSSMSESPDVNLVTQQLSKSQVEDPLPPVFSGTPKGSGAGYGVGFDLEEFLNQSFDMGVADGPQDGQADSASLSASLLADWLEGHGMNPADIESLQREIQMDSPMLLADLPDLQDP", "assay": "ERK5 transactivation activators in reporter cells, primary screen, cell-based, HTS (AID 1508626;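 active means luciferase signal above three times the same-plate solvent-only control wells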;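 further: luciferase driven by Gal4-ERK5 fusion binding five Gal4 sites before minimal TATA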)", "details": "HeLa Gal4-ERK5 transactivation, 18 h, at 5 µM, stronger effect = higher value"}, "[4]": {"test_system": "Aerobactin synthetase IucA (Klebsiella pneumoniae hvKP1)", "assay": "Biochemical IucA enzyme inhibition primary screen of the Spectrum library (AID 1346200);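 further: 100% = wells without compound and 0% = wells lacking enzyme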", "details": "malachite green pyrophosphate, A620, at 8 µM, stronger effect = lower value"}, "[5]": {"assay": "suppressors of polyQ aggregation in yeast, 75Q-TubU reporter (AID 1593)", "details": "Yeast 75Q polyglutamine aggregation reporter"}, "[6]": {"assay": "rescue of polyQ-huntingtin neuronal dysfunction in worms, whole organism, C. elegans mechanosensory neurons, N-terminal huntingtin (AID 1599)", "details": "touch response, stronger effect = higher value"}, "[7]": {"assay": "inhibitors of mitochondrial cytochrome c release, biochemical, purified mitochondria (AID 1603);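 further: mouse liver mitochondria challenged with calcium chloride; signal normalized to the plate average as 100%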", "details": "stronger effect = lower value"}, "[8]": {"assay": "inhibitors of polyQ protein aggregation (AID 1604)", "details": "polyglutamine-induced protein aggregation inhibition assay; stronger effect = higher value; tested at 2.5 µM"}, "[9]": {"assay": "enhancers of glutamate uptake in motor neurons, MN-1 cell line (AID 1612);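 further: tested at 1 µM final; 0% = mean of DMSO vehicle wells on each plate; positive means more glutamate uptake than control and negative means less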", "details": "MN-1 motor neuron cells, stronger effect = higher value"}, "[10]": {"assay": "reducers of polyQ inclusions in PC12 cells, cell-based, NGF-treated PC12, GFPQ80 (AID 1614);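 further: lower means fewer inclusions and 0 means no inclusions at all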", "details": "PC12 NGF-treated GFP-polyQ80 inclusion reduction"}, "[11]": {"assay": "suppressors of polyglutamine aggregation in yeast, 75Q-TubH (AID 1616)", "details": "S. cerevisiae 75Q-TubH polyglutamine aggregation suppression; stronger effect = higher value"}, "[12]": {"assay": "polyglutamine-triggered caspase-3 activation inhibitors, cell-based (AID 1583)", "details": "polyglutamine-induced caspase-3 activation, cell assay; stronger effect = higher value;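 tested at 10 µM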"}, "[13]": {"assay": "liver-stage malaria parasite growth inhibition, primary screen, cell-based, HepG2, luciferase luminescence, HepG2 viability (AID 624349; in the data active means parasite load remaining mostly below about 12%, no sharp cut-off; inactive means mostly above about 10%;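 further: 100% = mean of DMSO negative control wells on the same plate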)", "details": "P. berghei liver stage in HepG2, luciferase luminescence, concentration not given here; parasite load remaining: stronger effect = lower value; viability: measured here: HepG2 viability without parasites"}, "[14]": {"assay": "sensitizers of A549 cells to miR-34 induction, primary screen, imaging, A549 dox-inducible miR-34, nuclei and caspase counts (AID 1347080;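 active means compounds whose cell count with miR-34 switched on is under 0.7 times the count with it off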)", "details": "A549 miR-34 inducible, Hoechst nuclei count, 48 h"}, "[15]": {"biological_target": "NAD(+) hydrolase SARM1 (Homo sapiens) (UniProt Q6SZW1)", "sequence (Q6SZW1 whole entry, looked up)": "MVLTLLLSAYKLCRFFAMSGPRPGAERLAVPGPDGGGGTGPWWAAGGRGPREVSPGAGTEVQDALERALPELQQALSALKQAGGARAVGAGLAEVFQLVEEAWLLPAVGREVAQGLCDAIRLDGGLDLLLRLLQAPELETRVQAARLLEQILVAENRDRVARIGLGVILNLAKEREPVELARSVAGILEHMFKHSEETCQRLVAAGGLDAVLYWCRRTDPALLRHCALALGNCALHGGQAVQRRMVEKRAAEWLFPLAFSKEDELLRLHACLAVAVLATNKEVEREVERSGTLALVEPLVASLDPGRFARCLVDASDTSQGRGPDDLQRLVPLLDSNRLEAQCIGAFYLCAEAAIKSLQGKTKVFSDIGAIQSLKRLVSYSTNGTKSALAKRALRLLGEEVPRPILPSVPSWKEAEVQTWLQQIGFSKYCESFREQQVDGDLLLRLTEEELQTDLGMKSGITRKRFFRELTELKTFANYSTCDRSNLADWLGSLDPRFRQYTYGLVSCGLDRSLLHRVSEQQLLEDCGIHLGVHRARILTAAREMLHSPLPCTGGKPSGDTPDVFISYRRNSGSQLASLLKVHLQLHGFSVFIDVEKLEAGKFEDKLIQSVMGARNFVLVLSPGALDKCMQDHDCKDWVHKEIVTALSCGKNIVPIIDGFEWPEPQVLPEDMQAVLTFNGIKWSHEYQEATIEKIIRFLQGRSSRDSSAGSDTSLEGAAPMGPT", "assay": "SARM1 TIR NADase inhibitors, cell lysate, NAD-Glo luminescence (AID 1508614;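 active means compound whose remaining NAD level is above about 45 nM, limit read from the data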)", "details": "SAM-TIR HEK293T lysate NADase, at 1 µM, stronger effect = higher value"}, "[16]": {"assay": "circadian clock period modulators, cell-based, LOPAC library, luminescence reporter (AID 2774)", "details": "circadian reporter cells, at 7 µM, actives lie on both sides"}, "[17]": {"test_system": "Hepatitis C virus NS3 helicase", "assay": "HCV NS3 helicase inhibitors, primary screen, biochemical, fluorescence polarization, LOPAC1280 library (AID 687035; in the data active means inhibition above about 37%)", "details": "Purified HCV NS3 helicase, Cy5-dT15 ssDNA binding fluorescence polarization; stronger effect = higher value; concentration not given here"}, "[18]": {"assay": "Cy5 fluorescence quenching or enhancement artefacts, artefact control for HCV NS3 helicase inhibitor project, biochemical, LOPAC1280 (AID 687037)", "details": "Cy5-DNA-NS3h complex fluorescence interference counterscreen"}, "[19]": {"test_system": "Aerobactin synthetase IucA (Klebsiella pneumoniae)", "assay": "IucA aerobactin synthetase inhibitors, biochemical, Tocris library, absorbance (AID 1345561);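 further: 100% = enzyme without compound and 0% = no enzyme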", "details": "purified IucA enzyme assay, absorbance (OD) read-out; stronger effect = lower value;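 tested at 8 µM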"}, "[20]": {"test_system": "Aerobactin synthetase IucA (Klebsiella pneumoniae, hypervirulent)", "assay": "IucA enzyme inhibition, biochemical, LOPAC library, absorbance readout (AID 1346212);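 further: 100% = no compound wells and 0% = no enzyme wells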", "details": "IucA enzyme assay, absorbance (OD) readout; stronger effect = lower value;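 tested at 8 µM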"}, "[21]": {"assay": "phospholipid biosynthesis inhibitors in animal cells, primary screen, cell-based, LOPAC library, screen 4 (AID 1347384)", "details": "phospholipid biosynthesis inhibition screen, at 10 µM"}, "[22]": {"assay": "survival rescue of mitochondrial mutant cells in low glucose, primary screen, MELAS cybrids, Rieske KO mouse fibroblasts, CellTiter-Glo (AID 1508586;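 active means mean z-score across replicates of 1.96 or higher in either the MELAS or the Rieske mutant cell line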;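 further: z relative to plate mean and SD of compound and empty wells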)"}, "[23]": {"assay": "viability rescue of complex I mutant cybrids, primary screen, cell-based, galactose medium, ATP luminescence (AID 1645843;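 active means z-score of at least 1.8 in each of two replicates, scored against plate mean and spread of sample wells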;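 further: positive z means more ATP and so rescue of galactose-driven cybrid death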)", "details": "complex I mutant cybrid cells, 72 h, stronger effect = higher value"}, "[24]": {"details": "measured here: epithelial PC-3E GFP cell survival"}, "[25]": {"details": "measured here: mesenchymal TEM4-18 mCherry cell survival"}, "[26]": {"details": "measured here: relative caspase fold change +Dox/-Dox"}, "[27]": {"details": "measured here: total cells with miR-34 induction, stronger effect = lower value"}, "[28]": {"details": "measured here: total cells without miR-34 induction"}}, "note": "Where “and” joins values, the source holds several entries; their conditions need not be identical. Identical values can stand only once. For some assays here: Entries with a potency or affinity are not part of this list. Calls of active or inactive are those of the source. Unless noted, how the calls were made is not given here.", "data": [{"smiles": "C=CCc1cc(OC)c2c(c1OC)OCO2", "values": [{"measurement": "inhibition", "setting": "[1]", "value": "-12.9% (inactive)"}, {"measurement": "red/green cell ratio (normalised)", "setting": "[2]", "value": "1.18 (inactive)"}, {"measurement": "normalised cell number", "setting": "[2]; [24]", "value": 0.73}, {"measurement": "normalised cell number", "setting": "[2]; [25]", "value": 0.87}, {"measurement": "luciferase signal", "setting": "[3]", "value": "32 AU (inactive)"}]}, {"smiles": "COc1c(CC=C(C)C)c2c(c3oc(=O)c(-c4ccc(O)cc4)c(O)c13)C=CC(C)(C)O2", "values": [{"measurement": "inhibition", "setting": "[1]", "value": "-2.87% (inactive)"}, {"measurement": "activity remaining", "setting": "[4]", "value": "114% (inactive)"}]}, {"smiles": "C[C@]12CCC3C(CC[C@]4(O)C[C@@H](O)CC[C@]34C=O)[C@@]1(O)CCC2C1=CC(=O)OC1", "note": "(some centres undefined)", "values": [{"measurement": "score", "setting": "[5]", "value": 1.09}, {"measurement": "rescue above control", "setting": "[6]", "value": 6.59}, {"measurement": "cytochrome c release ratio", "setting": "[7]", "value": 1.29}, {"measurement": "inhibition of aggregation", "setting": "[8]", "value": 62.8, "unit": "%"}, {"measurement": "glutamate uptake change", "setting": "[9]", "value": 13.8, "unit": "%"}, {"measurement": "inclusion score", "setting": "[10]", "value": 0}, {"measurement": "aggregation suppression score", "setting": "[11]", "value": 1.29}, {"measurement": "inhibition", "setting": "[1]", "value": "14.9% (inactive)"}, {"measurement": "red/green cell ratio (normalised)", "setting": "[2]", "value": "0.2 (inactive)"}, {"measurement": "normalised cell number", "setting": "[2]; [24]", "value": 0.18}, {"measurement": "normalised cell number", "setting": "[2]; [25]", "value": 0.04}, {"measurement": "activity remaining", "setting": "[4]", "value": "79.3% (inactive)"}]}, {"smiles": "O=C1CCO1", "values": [{"measurement": "inhibition", "setting": "[12]", "value": 12.7, "unit": "%"}, {"measurement": "score", "setting": "[5]", "value": 1.2}, {"measurement": "rescue above control", "setting": "[6]", "value": 11.7}, {"measurement": "cytochrome c release ratio", "setting": "[7]", "value": 1.11}, {"measurement": "inhibition of aggregation", "setting": "[8]", "value": 22.4, "unit": "%"}, {"measurement": "glutamate uptake change", "setting": "[9]", "value": 5.98, "unit": "%"}, {"measurement": "inclusion score", "setting": "[10]", "value": 2}, {"measurement": "aggregation suppression score", "setting": "[11]", "value": 1.23}, {"measurement": "parasite load remaining", "setting": "[13]", "value": "165% (inactive) and 39.1% (inactive)"}, {"measurement": "viability", "setting": "[13]", "value": "91.2% and 89.3%"}, {"measurement": "inhibition", "setting": "[1]", "value": "-4.86% (inactive)"}, {"measurement": "red/green cell ratio (normalised)", "setting": "[2]", "value": "1.22 (inactive)"}, {"measurement": "normalised cell number", "setting": "[2]; [24]", "value": 0.9}, {"measurement": "normalised cell number", "setting": "[2]; [25]", "value": 1.09}, {"measurement": "fold change", "setting": "[14]; stronger effect = lower value", "value": "0.872 (inactive)"}, {"measurement": "fold change", "setting": "[14]; [26]", "value": 2.98}, {"measurement": "cell count", "setting": "[14]; [27]", "value": 11800}, {"measurement": "cell count", "setting": "[14]; [28]", "value": 13500}, {"measurement": "remaining NAD", "setting": "[15]", "value": "10 nM (inactive)"}, {"measurement": "luciferase signal", "setting": "[3]", "value": "100 AU (inactive)"}]}, {"smiles": "O=C1CCCN1CC#CCN1CCCC1", "values": [{"measurement": "inhibition", "setting": "[12]", "value": 17.7, "unit": "%"}, {"measurement": "score", "setting": "[5]", "value": 1.21}, {"measurement": "rescue above control", "setting": "[6]", "value": 3.59}, {"measurement": "cytochrome c release ratio", "setting": "[7]", "value": 0.97}, {"measurement": "inhibition of aggregation", "setting": "[8]", "value": 79.6, "unit": "%"}, {"measurement": "glutamate uptake change", "setting": "[9]", "value": 5.01, "unit": "%"}, {"measurement": "inclusion score", "setting": "[10]", "value": 1}, {"measurement": "aggregation suppression score", "setting": "[11]", "value": 1.3}, {"measurement": "period change", "setting": "[16]", "value": "0.015 h (inactive)"}, {"measurement": "parasite load remaining", "setting": "[13]", "value": "75.3% (inactive) and 41.2% (inactive)"}, {"measurement": "viability", "setting": "[13]", "value": "88.4% and 99%"}, {"measurement": "inhibition", "setting": "[17]", "value": "-4% (inactive)"}, {"measurement": "fluorescence ratio (interference)", "setting": "[18]", "value": "0.9 (inactive)"}, {"measurement": "inhibition", "setting": "[1]", "value": "-3.4% (inactive)"}, {"measurement": "remaining activity", "setting": "[19]", "value": "92.7% (inactive)"}, {"measurement": "activity remaining", "setting": "[4]", "value": "119% (inactive)"}, {"measurement": "remaining activity", "setting": "[20]", "value": "119% (inactive)"}, {"measurement": "fold change", "setting": "[14]; stronger effect = lower value", "value": "1.1 (inactive) and 0.966 (inactive) and 0.92 (inactive)"}, {"measurement": "fold change", "setting": "[14]; [26]", "value": "0.937 and 0.652 and 1.46"}, {"measurement": "cell count", "setting": "[14]; [27]", "value": "11000 and 8640 and 10100"}, {"measurement": "cell count", "setting": "[14]; [28]", "value": "10100 and 8940 and 11000"}, {"measurement": "outcome", "setting": "[21]", "value": "inactive"}, {"measurement": "z-score", "setting": "[22]; MELAS cybrid survival, CellTiter-Glo 48 h, stronger effect = higher value", "value": "-0.379 (inactive)"}, {"measurement": "z-score", "setting": "[22]; Rieske KO mouse fibroblast survival, CellTiter-Glo 72 h", "value": -0.277}, {"measurement": "luciferase signal", "setting": "[3]", "value": "44 AU (inactive)"}, {"measurement": "z-score", "setting": "[23]", "value": "0.355 (inactive) and 1.75 (inactive) and 0.67 (inactive)"}]}, {"smiles": "CC(C)N(C(=O)SCC(Cl)=C(Cl)Cl)C(C)C", "values": [{"measurement": "inhibition", "setting": "[1]", "value": "4.75% (inactive)"}, {"measurement": "activity remaining", "setting": "[4]", "value": "102% (inactive)"}]}, {"smiles": "CNc1ccccc1C(=O)O", "values": [{"measurement": "inhibition", "setting": "[1]", "value": "18.3% (inactive)"}, {"measurement": "red/green cell ratio (normalised)", "setting": "[2]", "value": "0.85 (inactive)"}, {"measurement": "normalised cell number", "setting": "[2]; [24]", "value": 1.13}, {"measurement": "normalised cell number", "setting": "[2]; [25]", "value": 0.95}, {"measurement": "luciferase signal", "setting": "[3]", "value": "76 AU (inactive)"}]}, {"smiles": "COC(=O)COc1ccc(Cl)cc1Cl", "values": [{"measurement": "inhibition", "setting": "[1]", "value": "-25.1% (inactive)"}, {"measurement": "activity remaining", "setting": "[4]", "value": "109% (inactive)"}]}]}
